Drawing on PubChem BioAssay (EPA / NIEHS), this text covers outcome and AC50 for ten molecules.

Assay [1] addresses human Peroxisome Proliferator-activated Receptor alpha (PPARa), PPARA (gene 5465) (UniProt Q07869). Briefly: ATG_PPARa_TRANS: Attagene TRANS-FACTORIAL HepG2 Assay for human Peroxisome Proliferator-activated Receptor alpha (PPARa) (AID 2283001).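 As to AC50: potency for gain of reporter signal over DMSO so agonist or activator.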 The method, boiled down:
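HepG2 cells transiently transfected with multiplexed GAL4-UAS reporters driven by exogenous chimeric NR-Gal4 proteins; reporter mRNA measured after 24 h dosing. Read-out by RT-PCR, 6-FAM labelling, HpaI digestion and capillary electrophoresis; gain of signal versus DMSO.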

Assay [2] deals with human Peroxisome Proliferator-activated Receptor delta (PPARd), PPARD (gene 5467) (UniProt Q03181). Briefly: ATG_PPARd_TRANS: Attagene TRANS-FACTORIAL HepG2 Assay for human Peroxisome Proliferator-activated Receptor delta (PPARd) (AID 2283002). The gist of the method: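 Read-out: reporter mRNA induction, quantified by fluorescent RT-PCR products resolved by capillary electrophoresis. Human HepG2 liver cells carried transiently transfected Gal4-UAS reporter constructs with chimeric NR-Gal4 fusions. Cells were dosed for 24 h; DMSO served as baseline.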

Assay [3] deals with Peroxisome proliferator-activated receptor gamma (Homo sapiens) (UniProt P37231). The assay can be described thus: ATG_PPARg_TRANS: Attagene TRANS-FACTORIAL HepG2 Assay for human Peroxisome Proliferator-activated Receptor-gamma (PPARg) (AID 2283007). The method, boiled down:
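Liver-derived HepG2 cells expressing an exogenous NR-Gal4 chimera alongside GAL4-UAS reporter genes; 24 h exposure. Fluorescence of reporter RT-PCR products, separated by capillary electrophoresis, gives mRNA induction relative to DMSO.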

Assay [4] has as its target Nuclear receptor subfamily 1 group I member 2 (Homo sapiens) (UniProt O75469). The assay can be described thus: ATG_PXR_TRANS: Attagene TRANS-FACTORIAL HepG2 Assay for human Pregnane X Receptor (PXR) (AID 2283008). The method, boiled down: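 HepG2 cells transiently transfected with GAL4-UAS reporter units and PXR-Gal4 chimera, exposed 24 h. Reporter mRNA quantified by RT-PCR, fluorescent labelling, HpaI digestion and capillary electrophoresis; gain of signal vs DMSO.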

Assay [5] addresses human RAR-related Orphan Receptor beta (RORb), RORB (gene 6096) (UniProt Q92753). Briefly: ATG_RORb_TRANS: Attagene TRANS-FACTORIAL HepG2 Assay for human RAR-related Orphan Receptor beta (RORb) (AID 2283010). The gist of the method: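 Readout is reporter-gene mRNA induction, detected as fluorescence after RT-PCR and capillary electrophoresis, fitted for gain of signal against DMSO controls. Transiently transfected HepG2 liver cells carrying GAL4-UAS reporter constructs were treated for 24 hours.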

Assay [6] deals with human RAR-related Orphan Receptor gamma (RORg), RORC (gene 6097) (UniProt P51449). The assay can be described thus: ATG_RORg_TRANS: Attagene TRANS-FACTORIAL HepG2 Assay for human RAR-related Orphan Receptor gamma (RORg) (AID 2283011). The gist of the method: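 First, HepG2 liver cells were transfected with GAL4-UAS-driven reporter constructs and the RORg-Gal4 fusion. Next, they were treated with chemical for 24 h. Finally, reporter mRNA was quantified by RT-PCR and capillary electrophoresis, with upward activity fitted against DMSO.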

The target in assay [7] is Retinoic acid receptor RXR-alpha (Homo sapiens) (UniProt P19793). Briefly: ATG_RXRa_TRANS: Attagene TRANS-FACTORIAL HepG2 Assay for human Retinoid X Receptor alpha (RXRa) (AID 2283012). The gist of the method:
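Transient transfection of human HepG2 with multiple GAL4-UAS reporter constructs; 24 h compound exposure; total RNA isolated, reverse-transcribed, PCR-amplified, 6-FAM labelled, HpaI-cut, resolved by capillary electrophoresis. Positive-direction fit versus DMSO.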

Assay [8] has as its target human Retinoid X Receptor beta (RXRb), RXRB (gene 6257) (UniProt P28702). The assay can be described thus: ATG_RXRb_TRANS: Attagene TRANS-FACTORIAL HepG2 Assay for human Retinoid X Receptor beta (RXRb) (AID 2283013). The method, boiled down:
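Transfect HepG2 with GAL4-UAS multi-reporter constructs (chimeric NR-Gal4, TRANS format); dose compound 24 h; isolate RNA, RT-PCR, FAM primer extension, HpaI digest; quantify by capillary electrophoresis; positive direction vs DMSO.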

Assay [9] deals with human Thyroid Receptor alpha (THRa1), THRA (gene 7067) (UniProt P10827). Briefly: ATG_THRa1_TRANS: Attagene TRANS-FACTORIAL HepG2 Assay for human Thyroid Receptor alpha (THRa1) (AID 2283014). The gist of the method: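 Reporter transcript induction, read by capillary electrophoresis of 6-FAM-labelled RT-PCR products, reflects activity of a transfected THRa1-Gal4 fusion in HepG2 liver cells. Cells were dosed for 24 h; activity was fitted in the positive direction against DMSO.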

Assay [10] has as its target human Retinoic Acid Receptor beta (RARb), RARB (gene 5915) (UniProt P10826). The assay can be described thus: ATG_RARb_TRANS: Attagene TRANS-FACTORIAL HepG2 Assay for human Retinoic Acid Receptor beta (AID 2283004). The method, boiled down:
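Transient transfection of HepG2 with multiple reporter units → chemical dosing, 24 h → total RNA isolation → RT with oligo(dT) → reporter-specific PCR, 6-FAM primer extension, HpaI digest → capillary electrophoresis. Positive direction vs DMSO control.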

Assay [11] concerns the target Retinoic acid receptor alpha (Homo sapiens) (UniProt P10276). Briefly: ATG_RARa_TRANS: Attagene TRANS-FACTORIAL HepG2 Assay for human Retinoic Acid Receptor alpha (RARa) (AID 2283005). The gist of the method:
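HepG2 transiently transfected with multiplex GAL4-UAS reporter units including a human RARa–GAL4 chimera; 24 h compound exposure. Reporter mRNA quantified by RT-PCR, 6-FAM labeling and capillary electrophoresis; gain of signal versus DMSO.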

In assay [12] the target is human Retinoic Acid Receptor gamma (RARg), RARG (gene 5916) (UniProt P13631). Briefly: ATG_RARg_TRANS: Attagene TRANS-FACTORIAL HepG2 Assay for human Retinoic Acid Receptor gamma (RARg) (AID 2283009). The gist of the method: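 Transient transfection of HepG2 with multi-reporter constructs, then 24 h chemical treatment. Total RNA isolated, reverse-transcribed, PCR-amplified, fluorescently labelled and resolved by capillary electrophoresis; activity scored as mRNA induction versus DMSO.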

Read-out in assay [13]: Intercellular Adhesion Molecule 1 (ICAM1), ICAM1 (gene 3383)
Briefly: BSK_3C_ICAM1: BioMAP Diversity Plus: 3C Assay for Intercellular Adhesion Molecule 1 (ICAM1) Biomarker Activity (AID 2283003; active = hit-call score of the fitted dose curve at least 0.9, where 1 is the maximum; inactive = score below 0.9). The following applies: primary human endothelial cells (HUVEC); actives raise or lower the signal. The gist of the method:
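ICAM-1 levels measured by ELISA after HUVEC cultures in the 3C system had been dosed for 24 h. Gain or loss of signal relative to DMSO was fitted in both directions.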

Assay [14] can be described thus: BSK_3C_Proliferation: Cell Proliferation Assessment in the BioMAP Diversity Plus: 3C Assay (AID 2283006; active = hit-call score of the fitted dose curve at least 0.9, where 1 is the maximum; inactive = score below 0.9). The following applies: primary human endothelial cells (HUVEC). The gist of the method: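 Read-out is total protein by SRB absorbance at 560 nm, taken as a proxy for relative cell number. Primary human umbilical vein endothelium cultured below confluence was dosed for 48 h, TCA-fixed and SRB-stained; curves were fitted bidirectionally versus DMSO.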

Read-out in assay [15]: E-selectin (Homo sapiens) (UniProt P16581)
Briefly: BSK_3C_Eselectin: BioMAP Diversity Plus: 3C Assay for Eselectin Biomarker Activity (AID 2283015; active = hit-call score of the fitted dose curve at least 0.9, where 1 is the maximum; inactive = score below 0.9;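 also: cell surface E-selectin protein quantified by ELISA 24 h after dosing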). The note with it: primary human endothelial cells (HUVEC); actives raise or lower the signal. The gist of the method: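 ELISA read-out of E-selectin on endothelial monolayers after 24 h chemical treatment. Human umbilical vein primary cells served as the system, with DMSO defining baseline activity for bidirectional fitting.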

Read-out in assay [16]: Interleukin-1 alpha (IL1a), IL1A (gene 3552)
Briefly: BSK_BE3C_IL1a: BioMAP Diversity Plus: BE3C Assay for Interleukin-1 alpha (IL1a) Biomarker Activity (AID 2283016; active = hit-call score of the fitted dose curve at least 0.9, where 1 is the maximum; inactive = score below 0.9). The note with it: primary human bronchial epithelial cells; actives raise or lower the signal. The gist of the method:
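BE3C primary human bronchial epithelium; cpd 24 h; IL-1a by ELISA; bidirectional fit vs DMSO; parallel SRB (0.1% SRB, 10% TCA fix, 560 nm) for cytotoxicity.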

Read-out in assay [17]: Monocyte Chemoattractant Protein-1 (MCP1), CCL2 (gene 6347)
Briefly: BSK_3C_MCP1: BioMAP Diversity Plus: 3C Assay for Monocyte Chemoattractant Protein-1 (MCP1) Biomarker Activity (AID 2283017; active = hit-call score of the fitted dose curve at least 0.9, where 1 is the maximum; inactive = score below 0.9). The note with it: primary human endothelial cells (HUVEC); actives raise or lower the signal. The method, boiled down: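 ELISA read-out of MCP-1 from human umbilical vein endothelial cell cultures harvested 24 h post-dosing. Gain or loss of signal was fitted relative to DMSO.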

Read-out in assay [18]: Monocyte Chemoattractant Protein-1 (MCP1), CCL2 (gene 6347)
The assay can be described thus: BSK_4H_MCP1: BioMAP Diversity Plus: 4H Assay for Monocyte Chemoattractant Protein-1 (MCP1) Biomarker Activity (AID 2283018; active = hit-call score of the fitted dose curve at least 0.9, where 1 is the maximum; inactive = score below 0.9). The note with it: primary human endothelial cells (HUVEC); actives raise or lower the signal. The gist of the method:
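ELISA read-out of MCP-1 from human vascular endothelial primary cells taken at 24 hours after compound exposure. Activity was fitted in both directions relative to DMSO, which served as negative control.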

Read-out in assay [19]: Human Leukocyte Antigen - DR isotype (HLADR), HLA-DRA (gene 3122)
The assay can be described thus: BSK_3C_HLADR: BioMAP Diversity Plus: 3C Assay for Human Leukocyte Antigen - DR isotype (HLADR) Biomarker Activity (AID 2283019; active = hit-call score of the fitted dose curve at least 0.9, where 1 is the maximum; inactive = score below 0.9). The following applies: primary human endothelial cells (HUVEC); actives raise or lower the signal. The gist of the method: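 ELISA readout of surface HLA-DR on human umbilical vein endothelium, taken 24 h after chemical treatment. Gain- and loss-of-signal were both fitted relative to DMSO.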

Read-out in assay [20]: Interleukin-8 (IL8), CXCL8 (gene 3576)
The assay can be described thus: BSK_3C_IL8: BioMAP Diversity Plus: 3C Assay for Interleukin-8 (IL8) Biomarker Activity (AID 2283020; active = hit-call score of the fitted dose curve at least 0.9, where 1 is the maximum; inactive = score below 0.9). The following applies: primary human endothelial cells (HUVEC); actives raise or lower the signal. The gist of the method:
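ELISA read-out of IL-8 from human umbilical vein endothelium, measured 24 h after chemical dosing. Activity is expressed relative to DMSO negative control, with both increases and decreases fitted.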

Results filed as inconclusive are left out. The source made the active and inactive calls. The calls were made as follows, unless noted: active = hit-call score of the fitted dose curve at least 0.9, where 1 is the maximum; inconclusive = response in the unintended direction; inactive = score below 0.9.

The AC50 is the midpoint of the concentration-response curve, whichever way the signal moves.

Retinoic acid receptor RXR-alpha (Homo sapiens), sequence (P19793 whole entry, looked up, the tested form may be a part): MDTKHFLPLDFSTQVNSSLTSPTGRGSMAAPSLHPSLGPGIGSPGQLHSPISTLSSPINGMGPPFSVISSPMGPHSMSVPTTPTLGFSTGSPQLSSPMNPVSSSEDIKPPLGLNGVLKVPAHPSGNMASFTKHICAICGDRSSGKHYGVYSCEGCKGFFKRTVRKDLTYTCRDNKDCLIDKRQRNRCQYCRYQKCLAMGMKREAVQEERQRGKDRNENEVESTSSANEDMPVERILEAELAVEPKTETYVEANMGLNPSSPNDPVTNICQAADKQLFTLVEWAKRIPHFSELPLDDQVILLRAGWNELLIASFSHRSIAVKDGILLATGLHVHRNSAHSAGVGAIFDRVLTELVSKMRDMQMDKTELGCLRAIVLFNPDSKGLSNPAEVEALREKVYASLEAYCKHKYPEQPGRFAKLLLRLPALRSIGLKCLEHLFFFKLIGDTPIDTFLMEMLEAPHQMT
E-selectin (Homo sapiens), sequence (P16581 whole entry, looked up): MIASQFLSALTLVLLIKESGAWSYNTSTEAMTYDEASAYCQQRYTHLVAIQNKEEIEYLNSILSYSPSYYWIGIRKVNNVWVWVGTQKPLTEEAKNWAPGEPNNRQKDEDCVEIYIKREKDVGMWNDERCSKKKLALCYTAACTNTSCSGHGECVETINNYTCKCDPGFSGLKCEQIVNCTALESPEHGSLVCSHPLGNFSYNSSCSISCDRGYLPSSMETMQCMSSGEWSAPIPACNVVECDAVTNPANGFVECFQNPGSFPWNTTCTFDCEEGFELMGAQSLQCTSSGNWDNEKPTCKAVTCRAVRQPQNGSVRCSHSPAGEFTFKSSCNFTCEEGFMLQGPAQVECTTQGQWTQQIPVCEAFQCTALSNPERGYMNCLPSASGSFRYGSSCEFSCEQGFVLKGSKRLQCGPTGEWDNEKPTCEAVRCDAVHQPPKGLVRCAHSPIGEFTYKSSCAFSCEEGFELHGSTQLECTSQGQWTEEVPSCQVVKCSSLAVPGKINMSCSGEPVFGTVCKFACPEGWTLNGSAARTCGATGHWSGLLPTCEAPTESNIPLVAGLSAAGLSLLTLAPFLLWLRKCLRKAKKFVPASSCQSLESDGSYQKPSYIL
human Peroxisome Proliferator-activated Receptor alpha (PPARa), PPARA (gene 5465), sequence (Q07869 whole entry, looked up, the tested form may be a part): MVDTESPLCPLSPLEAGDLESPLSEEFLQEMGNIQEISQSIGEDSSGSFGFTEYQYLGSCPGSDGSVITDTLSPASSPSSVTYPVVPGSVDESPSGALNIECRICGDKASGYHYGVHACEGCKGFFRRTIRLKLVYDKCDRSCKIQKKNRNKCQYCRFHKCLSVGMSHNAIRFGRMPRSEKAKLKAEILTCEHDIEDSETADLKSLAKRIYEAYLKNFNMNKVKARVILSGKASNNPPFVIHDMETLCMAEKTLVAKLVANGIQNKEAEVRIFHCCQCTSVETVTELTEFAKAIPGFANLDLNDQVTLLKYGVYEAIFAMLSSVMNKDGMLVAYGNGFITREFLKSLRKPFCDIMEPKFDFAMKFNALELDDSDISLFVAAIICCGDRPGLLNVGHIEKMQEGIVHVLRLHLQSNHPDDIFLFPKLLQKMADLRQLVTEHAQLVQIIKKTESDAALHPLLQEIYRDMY
human Thyroid Receptor alpha (THRa1), THRA (gene 7067), sequence (P10827 whole entry, looked up, the tested form may be a part): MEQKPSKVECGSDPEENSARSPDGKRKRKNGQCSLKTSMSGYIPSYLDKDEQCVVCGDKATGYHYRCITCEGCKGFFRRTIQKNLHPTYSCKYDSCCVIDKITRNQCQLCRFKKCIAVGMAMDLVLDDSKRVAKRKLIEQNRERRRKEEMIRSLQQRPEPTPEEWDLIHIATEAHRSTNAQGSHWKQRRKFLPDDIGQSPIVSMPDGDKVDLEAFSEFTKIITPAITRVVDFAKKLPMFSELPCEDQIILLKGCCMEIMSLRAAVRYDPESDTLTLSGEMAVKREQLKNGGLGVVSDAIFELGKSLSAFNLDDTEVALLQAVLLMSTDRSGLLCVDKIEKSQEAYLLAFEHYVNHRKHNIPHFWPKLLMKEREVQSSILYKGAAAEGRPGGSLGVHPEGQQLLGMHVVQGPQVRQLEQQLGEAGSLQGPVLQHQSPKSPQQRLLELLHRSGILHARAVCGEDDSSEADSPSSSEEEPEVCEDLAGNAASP
human Peroxisome Proliferator-activated Receptor delta (PPARd), PPARD (gene 5467), sequence (Q03181 whole entry, looked up, the tested form may be a part): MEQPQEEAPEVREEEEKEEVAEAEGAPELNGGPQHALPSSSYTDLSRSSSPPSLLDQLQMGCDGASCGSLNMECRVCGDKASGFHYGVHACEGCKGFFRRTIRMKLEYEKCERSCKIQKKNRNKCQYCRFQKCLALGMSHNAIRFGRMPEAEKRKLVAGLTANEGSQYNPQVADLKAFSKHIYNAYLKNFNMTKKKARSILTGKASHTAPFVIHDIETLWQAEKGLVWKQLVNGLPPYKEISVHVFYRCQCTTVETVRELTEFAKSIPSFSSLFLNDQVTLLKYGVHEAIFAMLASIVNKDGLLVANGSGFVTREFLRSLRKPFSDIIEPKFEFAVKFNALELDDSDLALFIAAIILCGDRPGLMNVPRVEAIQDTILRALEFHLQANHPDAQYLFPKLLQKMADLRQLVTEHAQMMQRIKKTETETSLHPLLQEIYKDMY
Peroxisome proliferator-activated receptor gamma (Homo sapiens), sequence (P37231 whole entry, looked up, the tested form may be a part): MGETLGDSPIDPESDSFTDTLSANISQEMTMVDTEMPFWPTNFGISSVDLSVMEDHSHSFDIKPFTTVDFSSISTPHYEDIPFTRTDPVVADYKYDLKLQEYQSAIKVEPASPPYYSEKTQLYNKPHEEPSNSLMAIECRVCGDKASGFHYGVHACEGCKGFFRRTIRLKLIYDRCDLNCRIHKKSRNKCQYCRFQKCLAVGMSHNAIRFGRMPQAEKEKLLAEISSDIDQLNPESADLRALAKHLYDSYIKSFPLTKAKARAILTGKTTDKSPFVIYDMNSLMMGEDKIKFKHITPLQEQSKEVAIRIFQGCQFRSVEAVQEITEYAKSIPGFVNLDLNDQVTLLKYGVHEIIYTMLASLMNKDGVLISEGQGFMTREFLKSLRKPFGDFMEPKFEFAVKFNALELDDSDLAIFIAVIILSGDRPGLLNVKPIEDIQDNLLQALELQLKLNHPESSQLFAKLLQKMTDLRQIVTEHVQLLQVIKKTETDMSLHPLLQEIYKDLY
human Retinoid X Receptor beta (RXRb), RXRB (gene 6257), sequence (P28702 whole entry, looked up, the tested form may be a part): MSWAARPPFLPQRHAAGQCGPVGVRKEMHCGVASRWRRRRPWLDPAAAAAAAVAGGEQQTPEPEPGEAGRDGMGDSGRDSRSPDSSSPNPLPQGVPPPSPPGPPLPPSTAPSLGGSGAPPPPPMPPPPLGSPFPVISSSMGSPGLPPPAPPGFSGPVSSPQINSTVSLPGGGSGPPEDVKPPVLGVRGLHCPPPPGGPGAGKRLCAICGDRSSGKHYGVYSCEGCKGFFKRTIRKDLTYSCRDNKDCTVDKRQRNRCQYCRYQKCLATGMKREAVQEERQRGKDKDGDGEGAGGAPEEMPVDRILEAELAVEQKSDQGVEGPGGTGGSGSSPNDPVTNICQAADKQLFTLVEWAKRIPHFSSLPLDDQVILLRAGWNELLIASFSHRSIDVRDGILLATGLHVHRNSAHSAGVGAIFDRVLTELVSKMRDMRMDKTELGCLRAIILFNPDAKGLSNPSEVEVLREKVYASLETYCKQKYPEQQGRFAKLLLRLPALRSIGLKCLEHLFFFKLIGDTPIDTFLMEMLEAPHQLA
Nuclear receptor subfamily 1 group I member 2 (Homo sapiens), sequence (O75469 whole entry, looked up, the tested form may be a part): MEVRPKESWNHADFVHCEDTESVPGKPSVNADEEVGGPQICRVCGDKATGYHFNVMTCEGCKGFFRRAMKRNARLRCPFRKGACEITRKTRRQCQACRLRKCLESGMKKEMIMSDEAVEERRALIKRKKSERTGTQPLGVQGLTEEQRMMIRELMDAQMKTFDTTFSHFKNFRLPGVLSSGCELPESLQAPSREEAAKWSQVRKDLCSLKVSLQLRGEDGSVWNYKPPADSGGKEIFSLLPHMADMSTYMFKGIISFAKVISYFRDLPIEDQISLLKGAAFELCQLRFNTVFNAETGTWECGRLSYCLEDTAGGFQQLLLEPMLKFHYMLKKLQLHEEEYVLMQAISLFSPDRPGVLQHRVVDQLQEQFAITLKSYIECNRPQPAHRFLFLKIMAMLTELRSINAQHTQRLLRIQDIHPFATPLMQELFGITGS
human RAR-related Orphan Receptor beta (RORb), RORB (gene 6096), sequence (Q92753 whole entry, looked up, the tested form may be a part): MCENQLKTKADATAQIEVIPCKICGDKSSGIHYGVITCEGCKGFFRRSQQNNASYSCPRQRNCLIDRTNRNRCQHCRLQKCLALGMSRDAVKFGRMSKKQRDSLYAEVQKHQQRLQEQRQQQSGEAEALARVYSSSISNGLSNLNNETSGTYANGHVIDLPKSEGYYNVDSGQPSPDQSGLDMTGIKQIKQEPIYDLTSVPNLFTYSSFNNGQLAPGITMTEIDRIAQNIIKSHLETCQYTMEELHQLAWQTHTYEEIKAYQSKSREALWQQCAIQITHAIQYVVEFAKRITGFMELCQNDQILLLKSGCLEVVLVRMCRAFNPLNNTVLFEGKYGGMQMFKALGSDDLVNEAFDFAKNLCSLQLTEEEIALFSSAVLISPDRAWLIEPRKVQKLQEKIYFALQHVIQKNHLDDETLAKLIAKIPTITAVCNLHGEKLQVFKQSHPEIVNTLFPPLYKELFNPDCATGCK
human RAR-related Orphan Receptor gamma (RORg), RORC (gene 6097), sequence (P51449 whole entry, looked up, the tested form may be a part): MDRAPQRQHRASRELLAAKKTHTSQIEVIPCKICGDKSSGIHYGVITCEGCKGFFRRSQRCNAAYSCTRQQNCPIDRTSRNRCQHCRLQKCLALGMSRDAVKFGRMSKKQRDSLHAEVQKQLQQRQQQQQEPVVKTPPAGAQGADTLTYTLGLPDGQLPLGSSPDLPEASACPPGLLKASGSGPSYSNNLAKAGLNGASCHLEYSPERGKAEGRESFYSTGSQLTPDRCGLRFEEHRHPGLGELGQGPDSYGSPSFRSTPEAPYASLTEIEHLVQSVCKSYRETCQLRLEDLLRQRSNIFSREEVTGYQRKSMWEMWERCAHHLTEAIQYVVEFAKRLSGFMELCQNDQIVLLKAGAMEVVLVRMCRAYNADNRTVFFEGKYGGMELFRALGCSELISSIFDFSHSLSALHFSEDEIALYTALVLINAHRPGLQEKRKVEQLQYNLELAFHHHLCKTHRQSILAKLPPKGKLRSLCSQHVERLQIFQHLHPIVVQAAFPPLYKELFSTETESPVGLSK

`CCCCCCOC(=O)CC`: the molecule was classed as inactive in assay [1], in [2], in assay [3], in assay [4], in assay [5] and in [6]. The call in [7], in assay [8] and in [9] was inactive.

Take `CCCCCCC#CC(=O)OC`: the outcome in [1], in assay [2], in [4], in [5], in assay [7] and in [9] was inactive. The AC50 in assay [3] was 5.61 µM (active).

For `CC1(C)CCC(C)(C)c2cc(C(=O)Nc3ccc(C(=O)O)cc3)ccc21`, the call in assay [1], in [2], in assay [10], in assay [7] and in assay [8] was inactive. For the same molecule, in assay [3], the half-maximal activity concentration (AC50) was 100 µM (active).

Consider `O=C1CCCCCCCCCCOCCCCO1`, for which the AC50 in [1] was 40 µM (active); in [3] it was 59.3 µM (active). The molecule was called inactive in [2], in [11], in assay [4], in [12], in assay [5] and in assay [7]. Moreover, the outcome in [8] and in assay [9] was inactive.

As to `CC(C)=CCO`, the molecule was classed as inactive in assay [1], in assay [2], in [3], in assay [4], in assay [5] and in [6]. Besides, the molecule was called inactive in assay [7] and in [9].

Consider `Cc1ccc2n[nH]nc2c1`, for which the result in [1], in [2], in assay [13], in assay [14], in [3] and in assay [4] was inactive. Besides, the molecule was called inactive in [6], in assay [8], in assay [9], in [15], in assay [16] and in assay [17]. For the same molecule, the result in assay [18], in [19] and in assay [20] was inactive.

For `Nc1cc([N+](=O)[O-])ccc1O`, the call in assay [1], in assay [2], in assay [13], in [14], in assay [3] and in assay [4] was inactive. Also, the molecule was called inactive in assay [5], in assay [7], in assay [8], in assay [15], in assay [16] and in assay [17]. Further, the outcome in assay [18], in [19] and in assay [20] was inactive.

As to `c1ccc2[nH]ccc2c1`, the outcome in assay [1], in [2], in [3], in assay [4], in assay [5] and in [7] was inactive. For the same molecule, the result in assay [8] and in assay [9] was inactive.

On to `c1ccc2c(c1)c1cccc3ccc4cccc2c4c31`, for which the result in assay [1], in [2], in assay [13], in [14], in assay [4] and in assay [5] was inactive. Further, the molecule was called inactive in assay [6], in assay [9], in [15], in assay [16], in assay [17] and in assay [18]. In assay [20], the outcome was inactive. The AC50 in [8] is 10.2 µM (active); in [19] it was 0.206 µM (active).

For the molecule `O=c1cc(-c2ccccc2)oc2cc(O)cc(O)c12`, the result in assay [1], in assay [2], in [11], in assay [4], in assay [12] and in assay [9] was inactive.
